NTR1 ag = activates human neurotensin receptor 1. P30989. NTR1-U2OS beta-arrestin-GFP spot imaging, agonist mode. activation, % at 20 µM. actives 0.17% (n = 330,000). AID 493036;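 active = activation at or above 40% of the spot to cytoplasm intensity ratio, with at least 20 cells analyzed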;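 also: 0% = DMSO without peptide and 100% = 100 nM NTR1 peptide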
GRIN3A LBD mod = NR3A (human) ligand-binding domain modulation; NR3A LBD differential scanning fluorimetry, Tm shift; 0% = protein alone, 100% = glycine-bound protein; Tm shift relative to glycine control, % at 25 µM; actives 2.5% (n = 340,000); AID 1259313;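 active = melting temperature shift of at least 10% of the positive control shift, at one fixed dose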
AHR act = activates the human aryl hydrocarbon receptor; P35869; AHR-responsive luciferase reporter cells, luminescence; activation, % at 5 µM; actives 2.5% (n = 320,000); AID 2796; in the data active = activation above about 47%;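 also: 0% = vehicle wells and 100% = reference agonist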
SUMO Mot1 rescue = SUMOylation pathway inhibition by Mot1-301 growth rescue | S. cerevisiae Mot1-301 growth rescue, ATP luminescence, 38.5C; percent above DMSO median, 100 means doubled | growth rescue, % at 18.8 µM | actives 1% (n = 320,000);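 active = every valid replicate shows activation above 250% relative to neutral control wells; inactive = the rest, any valid replicate at or below 250%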;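 also: OY570 slx delta 5 strain wells were the positive control but not used for scaling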
H9c2 protect = myocardial damage modulation in H9c2 cells. H9c2 cardiomyocytes, H2O2 injury protection, ATPLite, 2 h. AID 588492. actives 0.63% (n = 360,000). protection from H2O2 cell death, % at 20 µM;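 active = compounds giving at least 50% protection of heart cells from peroxide-induced death in the single-dose screen, raw or plate-pattern-corrected value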;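 also: 0% = DMSO wells with peroxide and 100% = DMSO wells without peroxide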
AI-2 QS modul = modulates the Vibrio harveyi AI-2 quorum sensing system. actives 0.4% (n = 300,000). Vibrio harveyi JMH597 AI-2 luminescence/OD600 ratio, 9 h; hits give low values; strain lacks LuxN and CqsS sensors; 0 = neutral-control median. activity change, % at 7.5 µM; in the data active = activity change below about -75%, passing the limit was not always enough;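 also: luminescence divided by OD600 gain over 9 h not by final OD600 alone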
AHR act cf = human AHR activation, confirmation. shares compounds with AHR act. human cells, AHR-responsive luciferase reporter, luminescence. actives 87% (n = 2,300). activation, % at 9 µM; in the data active = activation above about 49%;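 also: HepG2 hepatoma cells carrying a DRE-driven firefly luciferase reporter; 0% = vehicle wells and 100% = reference agonist wells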
PXR counter = PXR activation, counter-screen for AHR activators | shares compounds with AHR act | cell-based PXR reporter, luciferase luminescence | activation, % at 11.6 µM | actives 88% (n = 2,300); in the data active = activation above about 11%;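 also: human hepatoma DPX-2 cells expressing full-length human PXR; 0% = DMSO and 100% = reference agonist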
An asterisk follows results filed as active; ? = inconclusive; / = no result given. An excerpt weighted towards active compounds, which were near 6.2% of everything screened.

SMILES	NTR1 ag	GRIN3A LBD mod	AHR act	SUMO Mot1 rescue	H9c2 protect	AI-2 QS modul	AHR act cf	PXR counter
c1ccc2c(c1)CCN(c1nc3cc4c(cc3s1)OCO4)C2	3	2	103*	-18	-12	12	45	35*
Cc1ccc(-n2sc3ccccc3c2=O)cc1	-1	3	80*	177	-11	4	74*	30*
CC1CCC(C(C)C)C(OC(=O)Cn2c(-c3ccccc3)[n+](C)c3ccccc32)C1 (stereo not given)	9	-1	-1	-22	-16	17	/	/
CCn1c(C)nc2cc(C(=O)NNC(=S)Nc3ccc(C)cc3)ccc21	2	-1	-3	-3	-7	20	/	/
Cc1nc(CN(C)c2ncnc3ccc(-c4ccc5c(c4)OCO5)cc23)cs1	/	/	/	/	4	/	/	/
CCOc1ncccc1C(=O)Nc1ncc(C)s1	0	1	4	45	1	5	/	/
c1ccc(-c2ccc(-c3nc(-c4cccnc4)no3)cc2)cc1	1	0	-9	19	-18	13	/	/
O=C1c2cccnc2C(=O)N1Cc1ccc(S(=O)(=O)N2CCOc3ccccc32)cc1	-1	-6	0	11	-4	23	/	/
Cc1cccc(OCCn2c(=S)[nH]c3ccccc32)c1	4	0	81*	25	-7	2	90*	74*
S=C1NC(c2cccs2)=CC(c2ccc(Br)cc2)N1 (stereo not given)	3	-16	117*	-8	-10	?	111*	60*
COCc1cc(=O)[nH]c(Nc2nc3ccccc3o2)n1	3	-5	130*	-9	35	44	74*	19*
C=CCn1c(=NC(=O)C2COc3ccccc3O2)sc2cc(S(N)(=O)=O)ccc21 (stereo not given)	7	-4	-1	7	22	16	/	/
CCn1c(C)c(C(C)=O)c(N2CCN(c3ccc(OC)cc3)CC2)nc1=S	-1	0	86*	-10	4	-5	38	26*
C[C@@H]1CN([C@@H](C)CO)C(=O)CCCn2nncc2CO[C@H]1CN(C)C(=O)Nc1ccccc1F	/	/	/	/	8	/	/	/
O=C(CN(c1ccc(F)cc1)S(=O)(=O)c1ccc2c(c1)OCCO2)Nc1ccc2c(c1)OCO2	-2	-9	101*	-19	4	3	52*	72*
COC(=O)C[C@H]1C[C@H]2c3cc(NC(=O)C4CCOCC4)ccc3O[C@H]2[C@@H](CO)O1	/	/	/	/	0	/	/	/
Cc1c(NC(=O)COC(=O)Cc2ccc(F)cc2)c(=O)n(-c2ccccc2)n1C	0	0	1	-26	4	14	/	/
CCn1c(SCC(=O)Nc2ccc3c(c2)OCO3)nc2ccccc21	-1	-1	93*	-17	-3	17	33	82*
COc1ccccc1NC(=O)c1ccc(NC(=O)c2ccco2)cc1	0	-4	6	-11	-3	29	/	/
Cc1ccc2[nH]c(-c3ccccc3)cc(=O)c2c1	-6	-2	135*	10	-16	25	34	57*
CCOC(=O)c1ccc(NC(=O)c2nc[nH]c2C(=O)NCCCNC(=O)c2[nH]cnc2C(=O)Nc2ccc(C(=O)OCC)cc2)cc1	4	-5	2	0	44	/	/	/
O=C(CSc1nc2ccccc2s1)NNC(=S)Nc1ccccc1	0	-9	27	10	4	43	/	/
Cc1cnc(CNC(=O)C2CCC(=O)N(CCc3cccc(F)c3)C2)[nH]1 (stereo not given)	0	0	0	-16	0	23	/	/
COc1cccc(NC(=O)Nc2ccccc2Br)c1	-1	1	19	18	-7	20	/	/
Cn1nc(C(=O)Nc2ccccc2N2CCCC2)c2ccccc2c1=O	4	2	114*	7	22	8	82*	74*
SMILES	NTR1 ag	GRIN3A LBD mod	AHR act	SUMO Mot1 rescue	H9c2 protect	AI-2 QS modul	AHR act cf	PXR counter
CCC1(CC)NC(=O)N(CC(=O)OCC(=O)Nc2cc(OC)ccc2OC)C1=O	1	0	3	-1	5	/	/	/
COc1cccc(-c2nc(C(=O)NCC3CCCO3)cc3c2[nH]c2ccccc23)c1 (stereo not given)	7	-6	-3	241	30	3	/	/
Cc1ccccc1/C=c1\s/c(=C\C(=O)C(C)(C)C)[nH]c1=O	4	-8	119*	-10	-4	16	76*	105*
Cc1c(C(=O)N/N=C/C(C)C)[nH]c2c([N+](=O)[O-])cccc12	-1	-21	86*	2	3	16	39	10*
CCCN(S(=O)(=O)c1ccccc1F)S(=O)(=O)c1ccccc1Br	2	-18	-2	7	-10	5	/	/
c1ccc2c(c1)nc(N1CCOCC1)c1nncn12	0	0	3	12	3	7	/	/
Cc1nc(-c2cccnc2)sc1C(=O)Nc1ccc(Cl)cc1	0	-4	124*	/	18	3	112*	13*
COC(=O)c1c(-c2ccccc2OC)sc2cc3c(cc12)OCO3	6	-1	108*	/	-17	/	92*	226*
Cc1ccc(C(C2=C(O)CC(C)(C)CC2=O)C2C(=O)CC(C)(C)CC2=O)s1 (stereo not given)	5	2	8	0	11	34	/	/
Cc1nnc(SCC(=O)Nc2nccs2)n1C(C)C	1	1	-1	-8	-3	27	/	/
O=C(CCCl)Nc1cc(SCCO)cc([N+](=O)[O-])c1	1	2	3	11	1	9	/	/
Cc1ccc(NC(=O)CCNS(=O)(=O)c2cccc3nsnc23)cc1F	-1	-1	6	16	-1	10	/	/
N#Cc1ccc(C23OCCN2CCn2nc4ccccc4c23)cc1 (stereo not given)	-1	0	103*	-12	4	/	109*	95*
Cc1[nH]n(-c2ccccc2)c(=O)c1N=Nc1cccc(C(=O)O)c1	-1	2	1	-1	-6	78	/	/
CC(C)c1c(C(=O)N/N=C/c2ccsc2)nnn1-c1nonc1N	5	6	6	3	-3	17	/	/
Cc1cc(C)n2nc(-c3ccc(Cl)cc3)cc2n1	5	0	98*	14	-4	8	120*	27*
Cn1nc(NC(=O)C(F)(F)F)c2ncc(-c3ccc(Cl)cc3)nc21	0	3	134*	-5	2	14	131*	37*
C=CCNC(=O)c1cc(-c2ccncc2)nc2c(C)cc(C)cc12	1	-3	81*	2	7	20	65*	45*
CN(C)CCCNc1nc(-c2ccc(Cl)cc2)nc2ccccc12	1	-1	114*	-15	7	-12	77*	26*

High-throughput results as filed in PubChem.
